# Compounds with a hit are over-represented: about 2.8% of the library has one in this group of screens.
# Shn3 inh set2 = reduction of Shn3 3'UTR firefly luciferase signal, primary screen, Schnurri-3 inhibitor project, cell-based, Clone20 osteoblasts, set 2. AID 588674, 2011. inhibition, % at 12.5 µM. Clone20 osteoblast Shn3 3'UTR firefly luciferase, 24 h. hit rate 0.52% among 360,000;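 active means mean inhibition of at least 75% with every replicate also reaching 75%; inconclusive means mean inhibition at least 75% but some replicate below; inactive means mean inhibition below 75%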;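 further: 0% = median of neutral control wells and 100% = pilot-screen positive control compound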
# Peg3 prom inh = Peg3 promoter-driven luciferase inhibitors, primary screen, cell-based, HeLa, luciferase luminescence; inhibition, % at 20 µM; HeLa PEG-Prom luciferase reporter, overnight; AID 588405, 2011; hit rate 1.7% among 360,000;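 active means inhibition of at least 50% at 20 µM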
# KKLEB cytotox = cytotoxicity in KKLEB CF airway cells, primary screen, cytotoxicity control for CF NF-kB inhibitor project, cell-based, uHTS, fluorescence assay plates | KKLEB CF airway cells viability, ATPlite luminescence, overnight; stronger effect = lower value; cells stimulated with P. aeruginosa culture filtrate | activity change (cytotoxicity), % at 5 µM | hit rate 0.36% among 360,000 | AID 602141, 2011;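 active means corrected activity change at or below -50% at 5 µM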
# TRPM1 prom inh = inhibitors of MITF-dependent TRPM1 promoter reporter, primary screen, cell-based, SK-MEL-5, single point, luciferase; hit rate 0.83% among 330,000; inhibition, % at 12.5 µM; SK-MEL-5 TRPM1 promoter luciferase, 24 h;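 active means mean inhibition across replicates of 60% or more, whatever share of single replicates reaches that level; inconclusive means some that reach 60%, reason not given; inactive means mean inhibition across replicates below 60%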
# HIF-2a inh = HIF-2a reporter inhibitors, primary screen, luminescence, 786-0 RCC cells | hit rate 0.72% among 360,000 | inhibition, % at 18.8 µM | 786-0 RCC cells HIF-2a reporter, luciferase luminescence, overnight | AID 624352, 2012;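 active means inhibition of the luminescence signal of 40% or more relative to plate controls, in a single-dose primary screen at 18.75 µM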
# CF NFkB inh = inhibitors of PAF-induced NF-kB signaling, primary screen, cell-based, GFP fluorescence, uHTS. KKLEB NF-kB-GFP reporter, GFP fluorescence overnight. inhibition, % at 5 µM. hit rate 0.86% among 360,000;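 active means at least 50% inhibition at 5 µM, scaled per plate between neutral and stimulator controls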;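 further: PAF is a Pseudomonas aeruginosa culture filtrate used as stimulus; plate controls were PAF-stimulated DMSO wells for no effect and unstimulated DMSO wells for full effect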
# Mdm2-MdmX confirm = retested Mdm2-MdmX interaction blockers, confirmation, cell-based, luminescence, single concentration, set 2. shares compounds with HIF-2a inh. SaOS-2 split-luciferase Mdm2/MdmX complementation. inhibition, % at 8 µM. hit rate 99% among 740. AID 504601, 2011;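 active means mean inhibition of the luminescence signal across two replicates at or above 26 percent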
# Target sequence (O15151 whole entry, looked up): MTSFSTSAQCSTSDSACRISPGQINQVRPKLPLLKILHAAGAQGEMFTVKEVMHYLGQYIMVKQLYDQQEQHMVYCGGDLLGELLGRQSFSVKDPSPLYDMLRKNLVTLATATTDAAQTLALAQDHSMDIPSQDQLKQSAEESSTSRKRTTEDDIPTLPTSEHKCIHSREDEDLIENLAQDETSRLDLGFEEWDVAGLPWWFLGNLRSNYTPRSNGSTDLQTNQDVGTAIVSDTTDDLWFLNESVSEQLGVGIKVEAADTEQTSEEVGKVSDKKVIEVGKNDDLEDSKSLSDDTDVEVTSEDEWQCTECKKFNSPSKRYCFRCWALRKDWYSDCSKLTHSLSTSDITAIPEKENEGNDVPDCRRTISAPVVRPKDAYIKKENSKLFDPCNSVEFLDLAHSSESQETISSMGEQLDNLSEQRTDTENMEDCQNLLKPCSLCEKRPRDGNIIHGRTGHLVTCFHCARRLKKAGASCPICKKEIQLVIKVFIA
# Target sequence (Q00987 whole entry, looked up): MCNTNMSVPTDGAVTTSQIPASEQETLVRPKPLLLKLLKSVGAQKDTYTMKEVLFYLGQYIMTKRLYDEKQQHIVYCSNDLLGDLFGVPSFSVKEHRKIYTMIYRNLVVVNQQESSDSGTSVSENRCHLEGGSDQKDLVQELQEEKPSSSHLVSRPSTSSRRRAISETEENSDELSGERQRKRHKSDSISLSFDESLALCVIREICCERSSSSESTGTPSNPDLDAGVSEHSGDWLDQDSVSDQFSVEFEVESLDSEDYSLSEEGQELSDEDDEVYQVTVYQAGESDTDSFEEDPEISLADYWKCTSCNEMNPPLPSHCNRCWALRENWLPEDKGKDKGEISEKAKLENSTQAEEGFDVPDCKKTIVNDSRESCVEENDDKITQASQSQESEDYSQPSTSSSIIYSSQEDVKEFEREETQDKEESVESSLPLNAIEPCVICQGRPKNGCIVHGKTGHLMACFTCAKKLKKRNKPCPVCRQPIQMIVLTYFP
# HIF-2a inh conf = HIF-2a reporter inhibitor retest, confirmation, luminescence, 786-0 RCC cells; hit rate 56% among 1,800; inhibition, % at 18.8 µM; HIF-2a luciferase reporter luminescence, overnight; shares compounds with HIF-2a inh;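 active means mean inhibition across four replicates of at least 40 percent at the single tested concentration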
# HIF-1a counter = HIF-1a luciferase reporter signal reduction – MiaPaCa-2 cells, single concentration, counter-screen for HIF-2a inhibitor project, confirmation. shares compounds with HIF-2a inh. MiaPaCa-2 HIF-1a luciferase reporter, desferoxamine, overnight. inhibition, % at 18.8 µM. hit rate 72% among 1,800;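 active means mean inhibition of the reporter signal across four replicates at the single tested dose of 50% or more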
# Active calls of the source: *; ? = inconclusive; nt = not tested or not shown.
SMILES,Shn3 inh set2,Peg3 prom inh,KKLEB cytotox,TRPM1 prom inh,HIF-2a inh,CF NFkB inh,HIF-2a inh conf,HIF-1a counter,others
O=C(NNC(=O)C12CC3CC(CC(C3)C1)C2)c1cnccn1,15,16,7,1,17,1,nt,nt,
Cc1ccccc1Cn1ccc(NC(=O)CCSc2nc(-c3ccco3)cc(C(F)(F)F)n2)n1,15,3,-7,5,22,9,nt,nt,
COc1ccc(-c2noc(CCC(=O)O)n2)cc1,-2,8,14,-7,24,14,nt,nt,
COc1ccc(Nc2ncnc3scc(-c4ccc(OC)cc4)c23)cc1,16,30,-18,21,42*,27,26,58*,
CCCN(CC(=O)NC(=O)NCc1ccccc1)CC(=O)Nc1ccc(F)c(F)c1F,-1,27,1,nt,0,-6,nt,nt,
O=S(=O)(/C(=C\c1ccc(C(F)(F)F)cc1)c1nc2ccccc2[nH]1)c1ccccc1,93*,105*,-68*,97*,84*,86*,98*,107*,
Cc1c(NC(=O)C(C)OC(=O)c2cc(Cl)ccc2O)c(=O)n(-c2ccccc2)n1C (stereo not drawn),-7,-1,0,1,8,-16,nt,nt,
COCCN(C(=O)C1CCCC1)c1c(N)n(Cc2ccccc2)c(=O)[nH]c1=O,0,-1,5,10,15,8,nt,nt,
COC(=O)COc1ccc(S(=O)(=O)N2CCc3ccccc3C2)cc1C,-24,16,9,2,76*,-13,20,-5,
COc1ccc(/C=C2\SC(=O)N(CCCC(=O)Nc3cc(Cl)ccc3C(=O)O)C2=O)cc1,71,76*,-2,89*,89*,-4,98*,99*,
Cc1cc(SCC(=O)N/N=C/c2ccc(O)c(O)c2)nc2ccccc12,8,22,-2,21,14,7,nt,nt,
O=C(Cc1ccccc1)Nc1ccc2[nH]ncc2c1,-10,-20,-3,3,-27,14,nt,nt,
CCOC(=O)CNC(=O)CSc1ncnc2c1cnn2-c1ccccc1,-1,19,1,0,41*,11,30,-7,
Cc1ccc2nc(C)cc(C(=O)OCC(=O)Nc3cccnc3Cl)c2c1,-13,7,-13,3,2,6,nt,nt,
Cc1ccc(C(=O)c2sc(Nc3ccccc3)c(C#N)c2N)cc1,26,39,-22,12,1,22,nt,nt,
Nc1ccc(-c2cc3ccccc3c(=O)o2)cc1,38,-45,12,74*,82*,-47,91*,54*,
COc1ccc(C(C(=O)NC2CCCCC2)N(C(=O)CCl)c2ccc(C)cc2)cc1 (stereo not drawn),3,69*,-93*,82*,29,91*,nt,nt,Mdm2-MdmX confirm=102*
COc1cc(/C=C2\SC(=S)N(CCC(=O)NC3CCCC3)C2=O)cc(OC)c1OC,-9,38,-6,29,7,6,nt,nt,
O=[N+]([O-])c1cc(-c2ncccn2)cs1,-8,-6,4,-3,8,-25,nt,nt,
O=C(OCn1ncc(Cl)c(Cl)c1=O)c1ccc(C(F)(F)F)cc1,95*,105*,-12,53,93*,49,60*,104*,Mdm2-MdmX confirm=103*
C/C(=N\N=C(N)N)c1cc(Cl)ccc1Cl,32,7,9,11,11,-3,nt,nt,
NC1=NC[C@@H](CC2CCCCC2)N1CCc1cc(C(F)(F)F)cc(C(F)(F)F)c1,97*,94*,4,99*,-27,15,nt,nt,Mdm2-MdmX confirm=103*
O=C(c1ccc(Cl)c(S(=O)(=O)N2CCOCC2)c1)N1CCCCCC1,-8,-6,11,3,-5,-11,nt,nt,
CC(=O)NC1(C(Cl)(Cl)Cl)Oc2ccccc2O1,7,24,-6,3,47*,2,19,20,
COc1ccc(N2CC(C(=O)N/N=C/c3cc([N+](=O)[O-])ccc3O)CC2=O)cc1 (stereo not drawn),12,2,11,3,10,6,nt,nt,
SMILES,Shn3 inh set2,Peg3 prom inh,KKLEB cytotox,TRPM1 prom inh,HIF-2a inh,CF NFkB inh,HIF-2a inh conf,HIF-1a counter,others
Cc1csc(=O)n1CC(=O)OCC(=O)c1ccc(Br)cc1,-30,12,-15,5,5,25,nt,nt,
Cc1[nH]n(-c2ccccc2)c(=O)c1/C=N/Nc1nncc(-c2ccccc2)n1,75,18,-39,50,-89,41,nt,nt,Mdm2-MdmX confirm=84*
CCOc1ccccc1C(=O)N1CCN(c2cccc(Cl)c2)CC1,1,10,-30,48,4,41,nt,nt,
COCCCNc1c2c3c(cccc3[nH]c1=O)C(=O)c1ccccc1-2,-2,22,-2,8,-68,-124,nt,nt,
Cn1nnnc1Sc1ncnc2scc(-c3cccc(Br)c3)c12,3,94*,-52*,84*,82*,80*,97*,102*,Mdm2-MdmX confirm=103*
CC(C)CCC(O)(c1ccccc1)C(CN1CCOCC1)c1ccccc1 (stereo not drawn),24,22,-5,0,15,2,nt,nt,
CCOc1ccc(-c2noc(CCC(=O)O)n2)cc1,59,-15,-13,68*,75*,-5,81*,69*,
O=C(CCl)N(c1ccccc1)c1c[nH]c2ccccc12,94*,86*,-54*,86*,73*,64*,53*,104*,Mdm2-MdmX confirm=103*
CC(=O)Oc1ccc(CC(C(=O)O)N2C(=O)c3ccccc3C2=O)cc1 (stereo not drawn),-15,-9,5,5,-36,-2,nt,nt,
O=C(/C=C/c1ccc([N+](=O)[O-])cc1)N1CCN(S(=O)(=O)c2cccs2)CC1,9,29,-16,1,18,9,nt,nt,
C=CCC1NS(=O)(=O)O[C@H](CCCC)[C@@H]1O (stereo partly drawn),-20,-9,-13,-13,10,18,nt,nt,
Cc1ccc(S(=O)(=O)N2CCCCC2)cc1NC(=O)Cn1ncc(Cl)c(Cl)c1=O,100*,109*,-89*,101*,94*,104*,99*,104*,Mdm2-MdmX confirm=103*
CN(C)c1ccc(-n2cccc2/C=C/[N+](=O)[O-])cc1,-22,94*,-9,66*,91*,-36,89*,106*,

# Source: PubChem
